Several values for one entry are separate records, joined by “and”; a condition that tells them apart may be missing. Identical values can stand only once. The campaign covered roughly 5,500 compounds. About 2,000 (36%) were called active. About 18% were inconclusive and are not listed. Cut-off read from the data, not from the text of the source: active = normalized growth mostly below about 0.91 (no sharp cut-off); inconclusive = no clear call, values can overlap the other calls; inactive = mostly above about 0.92. The list shows a part of the results.
Test: chemical genetic growth profiling, strain panel (AID 1159580);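 note: tested at 20 µM; growth read once vehicle control cultures reached saturation at 30 °C; 1 = growth at the plate median or of vehicle wells; lower values mean less growth of the strain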
Conditions: S. cerevisiae deletion strains, growth OD

Measured: normalized growth

COC(=O)c1c(OC)cc2c(c1C)Oc1c(Cl)c(O)c(Cl)c(C)c1C(=O)O2
inactive: locus YAL021C, strain ccr4, active compounds read low 0.99 | locus YAL026C, strain drs2, active compounds read low 0.99 | locus YAL030W, strain snc1, active compounds read low 0.977 | locus YBL061C, strain skt5, active compounds read low 0.993 | locus YBR009C, strain hhf1, active compounds read low 0.993 | locus YBR021W, strain FUR4, active compounds read low 1.02 | locus YBR023C, strain chs3, active compounds read low 0.988 | locus YBR171W, strain sec66, active compounds read low 0.985 | locus YBR231C, strain swc5, active compounds read low 0.989 | locus YBR279W, strain paf1, active compounds read low 0.992 | locus YCL011C, strain gbp2, active compounds read low 0.986 | locus YCL016C, strain dcc1, active compounds read low 0.99 | locus YCL029C, strain bik1, active compounds read low 0.925 | locus YCL069W, strain vba3, active compounds read low 1 | locus YCR088W, strain abp1, active compounds read low 0.975 | locus YDL005C, strain med2, active compounds read low 1 | locus YDL035C, strain GPR1, active compounds read low 0.906 | locus YDL040C, strain nat1, active compounds read low 0.98 | locus YDL074C, strain BRE1, active compounds read low 0.838 | locus YDL101C, strain DUN1, active compounds read low 0.912 | locus YDL134C, strain PPH21, active compounds read low 0.935 | locus YDL185W, strain tfp1, active compounds read low 0.937 | locus YDL192W, strain arf1, active compounds read low 0.949 | locus YDR001C, strain nth1, active compounds read low 0.986 | locus YDR069C, strain doa4, active compounds read low 0.968 | locus YDR101C, strain arx1, active compounds read low 0.965 | locus YDR137W, strain rgp1, active compounds read low 0.946 | locus YDR159W, strain sac3, active compounds read low 0.963 | locus YDR195W, strain ref2 1.09 | locus YDR297W, strain sur2, active compounds read low 0.981 | locus YDR318W, strain mcm21, active compounds read low 0.924 | locus YDR334W, strain swr1, active compounds read low 1.01 | locus YDR335W, strain msn5, active compounds read low 1 | locus YDR388W, active compounds read low 0.947 | locus YDR392W, strain spt3, active compounds read low 0.965 | locus YEL003W, strain gim4, active compounds read low 0.986 | locus YEL037C, strain rad23, active compounds read low 0.991 | locus YEL061C, strain CIN8 (second series), active compounds read low 0.988 | locus YEL061C, strain CIN8, active compounds read low 0.931 | locus YER015W, strain faa2, active compounds read low 0.991 | locus YER016W, strain bim1, active compounds read low 0.988 | locus YER110C, active compounds read low 0.929 | locus YER111C, strain swi4, active compounds read low 0.991 | locus YER155C, strain BEM2 (second series), active compounds read low 0.997 | locus YER155C, strain BEM2, active compounds read low 0.949 | locus YER167W, strain BCK2, active compounds read low 0.932 | locus YFR010W, strain ubp6, active compounds read low 0.982 | locus YGL078C, strain dbp3, active compounds read low 1 | locus YGL086W, strain mad1, active compounds read low 0.954 | locus YGL167C, strain pmr1, active compounds read low 0.954 | locus YGL173C, strain kem1, active compounds read low 0.985 | locus YGL227W, strain vid30, active compounds read low 0.991 | locus YGL240W, strain doc1, active compounds read low 0.993 | locus YGL248W, strain PDE1, active compounds read low 0.932 | locus YGL253W, strain hxk2, active compounds read low 0.997 | locus YGR078C, strain PAC10, active compounds read low 0.886 | locus YGR135W, strain pre9, active compounds read low 0.917 | locus YGR229C, strain SMI1, active compounds read low 0.852 | locus YGR252W, strain gcn5, active compounds read low 1.04 | locus YHR013C, strain ard1, active compounds read low 1.03 | locus YHR027C, strain rpn1, active compounds read low 0.997 | locus YHR030C, strain SLT2, active compounds read low 0.951 and 0.911 | locus YHR079C, strain IRE1 (second series), active compounds read low 0.943 | locus YHR079C, strain IRE1, active compounds read low 0.939 | locus YHR094C, strain hxt1, active compounds read low 0.948 | locus YHR129C, strain ARP1, active compounds read low 0.955 | locus YHR142W, strain chs7, active compounds read low 0.994 | locus YHR200W, strain rpn10, active compounds read low 0.938 | locus YIL066C, strain RNR3, active compounds read low 0.899 | locus YIL073C, strain SPO22, active compounds read low 0.969 | locus YIL125W, strain kgd1, active compounds read low 0.986 | locus YJL092W, strain hpr5, active compounds read low 0.98 | locus YJL095W, strain BCK1 (second series), active compounds read low 1 | locus YJL095W, strain BCK1, active compounds read low 0.903 and 0.92 | locus YJL115W, strain asf1, active compounds read low 1 | locus YJL129C, strain trk1, active compounds read low 0.949 | locus YJL154C, strain vps35, active compounds read low 0.97 | locus YJL164C, strain tpk1, active compounds read low 0.983 | locus YJL166W, strain qcr8, active compounds read low 0.974 | locus YJL187C, strain SWE1 (second series), active compounds read low 0.916 | locus YJL187C, strain SWE1, active compounds read low 0.984 | locus YJR043C, strain POL32, active compounds read low 0.977 | locus YJR066W, strain TOR1, active compounds read low 0.867
active: locus YAL013W, strain DEP1, active compounds read low 0.879 | locus YBR229C, strain ROT2, active compounds read low 0.909 | locus YDR150W, strain NUM1, active compounds read low 0.896 | locus YDR162C, strain NBP2, active compounds read low 0.82 | locus YDR502C, strain sam2, active compounds read low 0.919 | locus YIR030C, strain dcg1, active compounds read low 0.925 | locus YJL134W, strain LCB3, active compounds read low 0.922 | locus YJL168C, strain set2, active compounds read low 0.931

Source: PubChem BioAssay AID1159580 (chemical genetic matrix, 2015)
